# KCNH2 3.1 block: qHTS for Inhibitors of KCHN2 3.1: Mutant qHTS; AID 720553, 2013; 340,000 compounds, 0.95% hits; activity change, % (tested at about 1.8 µM); Potassium voltage-gated channel subfamily H member 2, brain isoform KCNH2 3.1 (human); U2OS KCNH2 3.1, thallium flux FluxOr; stronger effect = lower value;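 active = maximum activity change below -70%; inconclusive = maximum activity change from -70% to -50%; inactive = maximum activity change above -50%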;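 also: thallium influx rate constant from kinetic fluorescence after stimulation buffer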
#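 FluxOr-based Tl+ influx in U2OS cells transduced with KCNH2 3.1 virus; rate constants normalized to DMSO controls.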
# 12-LOX inh: Primary qHTS assay for inhibitors of human arachidonate 12S-lipoxygenase (ALOX12): Round 2. Polyunsaturated fatty acid lipoxygenase ALOX12 (Homo sapiens), P18054. purified 12hLO, xylenol orange hydroperoxide absorbance. Potency, µM (doses to about 108 µM), actives largely listed as inhibitors. 580,000 compounds, 1.1% hits. AID 1671190, 2021; active = well fitted inhibition curve with a large enough effect; inconclusive = small, poorly fitted or top-dose-only effect, or another doubt; inactive = no such curve, though single readings can be large or run the other way
#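 Hydroperoxide product was detected by ferrous iron/xylenol orange as the 573 to 405 nm absorbance ratio. Arachidonic acid at 40 uM (final) was turned over for 30 min at room temperature by 150 nM human 12hLO, pH 7.0 Hepes buffer, after 15 min compound preincubation.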
# ClpP mod: qHTS Assay for Activators of ClpP; purified B. subtilis ClpP, FRET peptide cleavage, 20 min; 340,000 compounds, 1.9% hits; AID 651965, 2013; Potency, µM (series often up to 57.5 µM); ATP-dependent Clp protease proteolytic subunit (Bacillus subtilis (strain 168)), P80244; active = well fitted falling curve with a large enough effect; inconclusive = small, poorly fitted or top-dose-only effect; inactive = no such curve, though single readings can be large or run the other way; also: the source files actives as falling curves though it sought activators and does not explain the sign; nearly all actives have a fitted effect of over 65% in size
#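 Purified B. subtilis ClpP, 10 microg/mL final in Tris/HCl pH8 with KCl, BSA, glycerol and Tween-20, cleaved an Abz/nitrotyrosine-quenched decapeptide. Fluorescence (ex 320, em 430) was read at 0 and 20 min at room temperature. Delta was normalized to 5.8 microM ADEP and DMSO/no-enzyme controls.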
# BCR signal inh: qHTS Assay to Find Inhibitors of Chronic Active B-Cell Receptor Signaling; ABC-DLBCL IkBa-CBG/CBR reporter, luminescence ratio, 4 h; Potency, µM (titrated, usually from 46.1 µM), actives largely listed as inhibitors; 340,000 compounds, 0.05% hits; AID 493014, 2011; active = well fitted inhibition curve with a large enough effect in the signal ratio, with a control signal flat, not every such curve was filed as active; inconclusive = small, poorly fitted or top-dose-only effect, or effect the other way, or a change in a side signal; the % refers to the signal ratio
#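 Cell line TMD8 (human ABC DLBCL), stably expressing tet-inducible CBG68-IkBa fusion and CBR; IMDM/0.5% FBS; cpd up to 46 uM; dox induction, 4 h, 37C/5% CO2; dual luminescence; green/red ratio; MG132 control.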
# hERG WT inh: qHTS for Inhibitors of KCHN2 3.1: Wildtype qHTS | AID 720551, 2013 | Voltage-gated inwardly rectifying potassium channel KCNH2 (Homo sapiens), Q12809 | U2OS, BacMam KCNH2, thallium flux FluxOr; stronger effect = lower value | activity change, % at 1.84 µM | 340,000 compounds, 0.37% hits;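 active = maximum activity change below -70%; inconclusive = maximum activity change between -70% and -50%; inactive = maximum activity change above -50%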
#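 U2OS cells were transduced with wild-type KCNH2 virus (2.03 x 10^8 / mL) for 4 h at room temperature, then cultured overnight at 37 C. Thallium flux was read with FluxOr dye. Rate constants were normalized to DMSO controls.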
# LDHA block: qHTS assay for inhibitors of human lactate dehydrogenase; L-lactate dehydrogenase A chain (Homo sapiens), P00338; purified LDHA, NADH/diaphorase-resazurin fluorescence; stronger effect = lower value; activity change, % (values are at about 110 or 230 µM); 480,000 compounds, 0.15% hits; AID 1347041, 2019; in the data active = activity change below about -30%; inconclusive = mostly about -25% to -30%
#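 Human LDH5 at 2 nM final in Tris HCl pH 7.4 with 0.06 mM NADH and 0.2 mM pyruvate, reacted 5 minutes at room temperature. Remaining NADH coupled via diaphorase/resazurin; resorufin fluorescence read at 0 and 20 minutes, normalized to enzyme-free and DMSO wells.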
# Numbers stand for hits; - = inactive; ? = inconclusive; . = not tested or not shown; ! = not active in a repeat. Hits are enriched below; roughly 3% of the tested compounds scored in any of these assays.
SMILES,KCNH2 3.1 block,12-LOX inh,ClpP mod,BCR signal inh,hERG WT inh,LDHA block
CCN1CCC2(CC1)N=C(SCC(=O)Nc1cc(F)ccc1F)C(c1ccc(F)cc1)=N2,.,?,.,.,.,-
Cc1ccc(CN(Cc2cc3cc4c(cc3[nH]c2=O)OCCO4)Cc2nnnn2Cc2ccco2)cc1,-,-,31.6µM,?,-,-
COC(=O)c1cc(S(=O)(=O)NCC2CCN(Cc3ccccc3F)CC2)c[nH]1,-118,-,-,-,-,-
COc1ccc(-n2c(-c3ccco3)nc3c(cnn3-c3ccc(C)cc3)c2=O)cc1,-,?,?,-,-,-
O=C(NCc1cccc(Cl)c1)c1cnc(N2CCCCC2)c2ccccc12,.,-,32µM,.,.,-
COc1cccc(C(=O)c2sc(Nc3cc(C)cc(C)c3)nc2N)c1,.,-,.,.,.,-
Cc1nc(CCNC(=O)C2CC2)no1,.,-,.,.,.,.
Cc1ccccc1-c1csc(C(O)(c2ccccc2)C(F)(F)F)n1 (centres undefined),.,45µM,-,.,.,-
CC(C)(C)c1ccc(C(=O)NC(=S)Nc2nc3c(s2)CCCC3)cc1,.,44.7µM,.,-,-,-
CN(CC(=O)Nc1cccc(F)c1)C(=O)c1cc(-c2ccco2)nc2ccccc12,-,40µM,-,-,-,-
COc1cccc(NC(=S)N(Cc2ccc(Cl)cc2)Cc2ccc(C(=O)O)cc2)c1,-,39.8µM,-,-,-,-
Cn1nc(C(=O)N2CCCN(C(=O)C3CC3)C(c3ccccc3)CC(=O)NCC2)c2ccccc21 (centres undefined),.,-,.,.,.,.
COc1ccc(N2CCN(C(=O)c3cn(C4CCCC4)c(=O)c4c3c3ccccc3n4C)CC2)cc1,-,?,-,-,-,-
CCOc1ccc(NC(=S)NCc2nc3ccccc3[nH]2)cc1,?,-,-,-,.,-
S=c1nc[nH]c2c1cnn2-c1ccccc1,-,-,-,?,-,-
Nc1nccnc1C(=O)NCCCc1ccccc1,.,?,.,.,.,-
Cc1ccc(C2/C(=C(/O)c3cnn(-c4ccccc4)c3C)C(=O)C(=O)N2CCN2CCOCC2)o1 (centres undefined),-,?,-,?,-,-
O=C(NCc1cc2n(n1)CCN(C1CCCCC1)C2)c1cnn2ccccc12,.,-,.,.,.,.
CCOC(=O)c1c(NC(=O)c2c(-c3ccccc3)noc2C)sc(C)c1-c1ccccc1,-,-,14.1µM,-,-,-
COc1ccc(-n2nc3cc(C)c(N)c(Br)c3n2)cc1,-,28µM,-,?,-,-
CCc1cc2c(=O)n(Cc3ccco3)c(SCC(=O)N(C)C3CCS(=O)(=O)C3)nc2s1 (centres undefined),-110.6,-,.,?,-89.5,-
O=c1oc2ccccc2c2oc3cc(O)c(O)cc3c12,-,6.31µM,.,?,-,-
O=S(=O)(c1ccc(F)cc1)N(Cc1cccnc1)C1CC1,.,-,.,.,.,-
COc1ccc(C2CC(c3cccs3)=NN2C(=O)CSc2nc3ccccc3o2)cc1 (centres undefined),-,-,32µM,-,-,-
CCOC(=O)c1cc2cc(OC)ccc2nc1C,-,-,32µM,-,-,-
SMILES,KCNH2 3.1 block,12-LOX inh,ClpP mod,BCR signal inh,hERG WT inh,LDHA block
CCOC(=O)NC1(Nc2cccc(Cl)c2)Oc2ccccc2O1,-,45µM,-,?,-,-
CC1(C)Cc2c(ccc3ccccc23)/C(=C/C#N)N1,-,40µM,-,?,-,-
Cc1c(C)n(-c2ccc(Cl)cc2)c2ncn(CC(=O)NC(C)c3ccccc3)c(=O)c12 (centres undefined),.,25.1µM,.,.,.,-
O=C(/C=C/c1ccc(Br)cc1)NC(=O)c1ccccc1O,-,-,.,?,-,-
C[C@H](CO)N1C[C@H](C)[C@@H](CN(C)S(=O)(=O)c2cccs2)Oc2ccc(NC(=O)NC3CCCCC3)cc2C1=O,-,?,-,-,-,-
CC(C)(C)NC(=O)c1ccc(COc2cccc3c2OC(C)(C)C3)cc1,.,?,.,.,.,-
Cc1ccc(Sc2ccc(Sc3ccc(C)cc3)c(C#N)c2)cc1,.,-,.,.,.,-
CC/C(=N\NC(C)=O)c1ccc(OC(F)F)cc1,.,.,.,-,.,.
COc1ccc(-c2cc(C(=O)OCC(=O)NC3CC3)c3ccccc3n2)cc1OC,-,?,.,-,-,-
O=C(O)c1ccc2cc[nH]c2c1,-,-,16µM,-,-,-
Cc1c(CCC(=O)NC2(C)CCS(=O)(=O)C2)c(=O)oc2cc(O)ccc12 (centres undefined),.,-,.,.,.,-
COc1ccc2oc(C(=O)OCC(=O)N(CCC#N)c3ccccc3)c(C)c2c1,-,-,31.6µM,-,-,-
Cc1ccc2[nH]c3c(c2c1)CCCC3=O,-,-,?,?,-,-
CCOC(=O)C1CCN(C(=O)Nc2ccc3nccnc3c2)CC1,-,-,32µM,?,-,-
Cc1cc2cc(CNC(=S)Nc3ccc(OC(F)F)cc3)ccc2[nH]1,-,?,-,?,-,-
CC1CCCN(C(=O)C2CCN(C(=O)c3cc4ccccc4n3C)CC2)C1 (centres undefined),.,-,.,.,.,-
CCc1ccc(C(=O)C2CCCCC2)cc1,.,-,.,.,.,-
Cn1nc(C(=O)Nc2ccnn2Cc2ccc(Cl)cc2)c2ccccc2c1=O,.,-,.,.,.,-
CCn1c(SCC(=O)N(C)Cc2ccc(-c3ccc(Br)cc3)o2)nnc1C1CC1,.,?,.,.,.,-
CCCCc1ccc(NC(=O)CN2C(=O)NC(c3ccc(Cl)cc3)C3=C2COC3=O)cc1 (centres undefined),.,-,.,.,.,.
COC(=O)c1ccc(COC(=O)c2cc3c(s2)CCCCC3)o1,.,-,.,.,.,-
Cc1ccc(/C=C2/C(=O)c3ccc(C(=O)O)cc3C2=O)o1,-,?,-,?,-,-
Nc1c(S(=O)(=O)c2ccccc2)c2nc3ccccc3nc2n1/N=C/c1cccc(O)c1,-,-,10µM,-,-,-
O=C(CSc1nc2ccccc2c(=O)n1Cc1ccc(Cl)cc1)NCc1cccs1,-82,-,-,-,-,-
CCOc1ccc(OC(=O)c2cccc(S(=O)(=O)N3CCN(C)CC3)c2)cc1,-,?,32µM,-,-,-
CC1=C[C@@H](CNCc2ccccc2)[C@H](C(C)C)C[C@H]1Cc1nc2c(C)cccc2[nH]1,.,63µM,.,.,.,.
O=C(O)c1ccc(N/N=C/C(Br)=C/c2ccccc2)cc1,-,39.8µM,-,?,-,-
